In the supplement of paper PMC10981050:
Where “and” joins values, the source holds several entries; their conditions need not be identical. Equal values may be shown once. Where a name gives a salt, the structure may show the parent alone.

Columns and labels:
Assay in all cases: cell viability relative to vehicle control; higher = less cytotoxic
Details in all cases: 10 µM
K562 = system: K562
Outline: (§1)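 After removal of identity-inconsistent compounds, the Selleck bioactive, kinase and epigenetic probe libraries were screened on CRISPR-edited mutant clones and isogenic wild-type clones of four leukaemia lines. Plates were 384-well, each well holding 2000 cells in 50 µL medium and receiving a single 10 µM acoustically dispensed dose. CellTiter-Glo luminescence was read 48 h later, after the supernatant was taken off. Genedata Screener was used to express viability as percent of the on-plate vehicle control.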

MARIMO = system: MARIMO
Outline: as §1

MOLM14 = system: MOLM14
Outline: as §1

OCI-AML2 = system: OCI-AML2
Outline: as §1

| Structure (SMILES) | cell viability (K562; SRSF2 genotype: SRSF2 P95H/wt) | cell viability (K562; SRSF2 genotype: SRSF2 wt/wt) | cell viability (MARIMO; SRSF2 genotype: SRSF2 P95H/wt) | cell viability (MARIMO; SRSF2 genotype: SRSF2 wt/wt) | cell viability (MOLM14; SRSF2 genotype: SRSF2 P95H/wt) | cell viability (MOLM14; SRSF2 genotype: SRSF2 wt/wt) | cell viability (OCI-AML2; SRSF2 genotype: P95H/wt) | cell viability (OCI-AML2; SRSF2 genotype: wt/wt) |
| --- | --- | --- | --- | --- | --- | --- | --- | --- |
| CN(c1ccccc1CNc1nc(Nc2ccc3c(c2)CC(=O)N3)ncc1C(F)(F)F)S(C)(=O)=O | 17% and 28.3% | 16.4% | 8.93% | 3.27% | 0.69% | 0.39% | 1.33% | 13.7% |
| Nc1ccc(S(=O)(=O)Nc2nccs2)cc1 [Sulfathiazole] | 104% and 98.6% | 95.4% | 95.8% | 107% | 103% | 102% | 96% | 105% |
| C=CC(=O)Nc1cccc(Oc2nc(Nc3ccc(N4CCN(C)CC4)cc3)ncc2Cl)c1 | 19.3% and 33.1% | 34.2% | 29.4% | 18.8% | -0.04% | -0.03% | 0.39% | 5.07% |
| CCCNC(C)C(=O)Nc1c(C)csc1C(=O)OC (stereo not drawn) [Articaine HCl] | 107% and 117% | 114% | 107% | 106% | 106% | 107% | 116% | 99.9% |
| Cc1cccc(-c2[nH]c(C(C)(C)C)nc2-c2ccc3nccnc3c2)n1 | 111% and 95.8% | 99.7% | 108% | 105% | 105% | 101% | 108% | 115% |
| CC(=O)Nc1cccc(-n2c(=O)n(C3CC3)c(=O)c3c(Nc4ccc(I)cc4F)n(C)c(=O)c(C)c32)c1 | 67.7% and 87.2% | 77.8% | 39.6% | 38.5% | 42.3% | 27.1% | 39.8% | 41.6% |
| Cc1cc(O)cc(OC2OC(CO)C(O)C(O)C2O)c1 (stereo not drawn) [Orcinol glucoside] | 104% and 100% | 101% | 97.5% | 104% | 102% | 106% | 108% | 95.4% |
| O=C(O)c1ccc(Nc2ncc3c(n2)-c2ccc(Cl)cc2C(c2c(F)cccc2F)=NC3)cc1 | 66.5% and 78.8% | 68.1% | 80.4% | 88.1% | 51.4% | 35.4% | 41.3% | 38.8% |
| CC(C)=CCC[C@](C)(O[C@@H]1O[C@H](CO[C@@H]2O[C@H](CO)[C@@H](O)[C@H](O)[C@H]2O)[C@@H](O)[C@H](O)[C@H]1O)[C@H]1CC[C@]2(C)[C@@H]1[C@H](O)C[C@@H]1[C@@]3(C)CC[C@H](O[C@@H]4O[C@H](CO)[C@@H](O)[C@H](O)[C@H]4O[C@@H]4O[C@H](CO)[C@@H](O)[C@H](O)[C@H]4O)C(C)(C)[C@@H]3CC[C@]12C [Ginsenoside Rb1] | 103% and 102% | 105% | 103% | 112% | 103% | 102% | 101% | 111% |
| CN1C(CCl)Nc2cc(Cl)c(S(N)(=O)=O)cc2S1(=O)=O (stereo not drawn) [Methyclothiazide] | 92.4% and 91.5% | 98.4% | 96.5% | 100% | 90% | 97.4% | 96.3% | 99% |
| COc1cc(Nc2ncc(F)c(Nc3ccc4c(n3)NC(=O)C(C)(C)O4)n2)cc(OC)c1OC [R406(free base)] | 95% and 101% | 104% | 72.2% | 85.1% | 25.2% | 16% | 42.1% | 56.3% |
| CCCS(=O)(=O)Nc1ccc(F)c(C(=O)c2c[nH]c3ncc(Cl)cc23)c1F | 87.6% and 92.7% | 94.9% | 72.2% | 88.4% | 81.4% | 88.1% | 99.2% | 105% |
| CCCCC(=O)N(Cc1ccc(-c2ccccc2-c2nnn[nH]2)cc1)[C@H](C(=O)O)C(C)C [Valsartan (Diovan)] | 102% and 98.1% | 105% | 102% | 112% | 104% | 106% | 101% | 112% |
| Oc1ncnc2[nH]ncc12 [Allopurinol (Zyloprim)] | 99% and 99.5% | 104% | 97.1% | 98.3% | 99.3% | 96% | 101% | 104% |
| CC1(C)CC[C@]2(C(=O)O)CC[C@]3(C)C(=CC[C@@H]4[C@@]5(C)CC[C@H](O)C(C)(C)[C@@H]5CC[C@]43C)[C@@H]2C1 [Oleanolic Acid (Caryophyllin)] | 96.5% and 91.2% | 87.9% | 80.7% | 82.8% | 85.6% | 94.7% | 66.8% | 82.7% |
| CCOC(=O)Nc1ccc(NCc2ccc(F)cc2)nc1N [Flupirtine maleate] | 101% and 104% | 104% | 91.5% | 105% | 101% | 103% | 100% | 110% |
| COc1ccc(CNc2nc(N3CCC[C@H]3CO)ncc2C(=O)NCc2ncccn2)cc1Cl [Avanafil] | 96.2% and 96.6% | 98.8% | 104% | 106% | 103% | 104% | 102% | 105% |
| C=C1/C(=C\C=C2/CCC[C@]3(C)[C@@H]([C@H](C)CCCC(C)(C)O)CC[C@@H]23)C[C@@H](O)C[C@@H]1O [Calcitriol (Rocaltrol)] | 81.2% and 89.8% | 88.2% | 66.9% | 66.5% | 65.4% | 62.6% | 64.9% | 76.3% |
| Nc1nc2ccc(OC(F)(F)F)cc2s1 [Riluzole (Rilutek)] | 94.3% and 96.3% | 88.4% | 94% | 90.6% | 81.8% | 98.6% | 103% | 94.8% |
| Cc1cnc(Nc2ccc(OCCN3CCCC3)cc2)nc1Nc1cccc(S(=O)(=O)NC(C)(C)C)c1 | 1.46% and 2.3% | 2.29% | 6.76% | 10.9% | 0.67% | 0.58% | 0.71% | 1.39% |
| CN1CCN(c2ccc(OC(F)(F)F)c(Nc3ncc4c(n3)-c3c(c(C(N)=O)nn3CCO)CC4)c2)CC1 | 29.2% and 49.6% | 46% | 24.7% | 22.9% | 17.5% | 4.9% | 14.6% | 18.8% |

| Structure (SMILES) | cell viability (K562; SRSF2 genotype: SRSF2 P95H/wt) | cell viability (K562; SRSF2 genotype: SRSF2 wt/wt) | cell viability (MARIMO; SRSF2 genotype: SRSF2 P95H/wt) | cell viability (MARIMO; SRSF2 genotype: SRSF2 wt/wt) | cell viability (MOLM14; SRSF2 genotype: SRSF2 P95H/wt) | cell viability (MOLM14; SRSF2 genotype: SRSF2 wt/wt) | cell viability (OCI-AML2; SRSF2 genotype: P95H/wt) | cell viability (OCI-AML2; SRSF2 genotype: wt/wt) |
| --- | --- | --- | --- | --- | --- | --- | --- | --- |
| O=c1cc(-c2ccc(O)cc2)oc2cc(O)c([C@@H]3O[C@H](CO)[C@@H](O)[C@H](O)[C@H]3O)c(O)c12 [Isovitexin] | 98.2% and 98.6% | 98.3% | 92.1% | 93.6% | 95.1% | 95.9% | 99.7% | 103% |
| O=C(O)CC(O)C(=O)O (stereo not drawn) [Malic acid] | 82.4% and 82.1% | 83.7% | 99.6% | 88.9% | 77.2% | 101% | 102% | 104% |
| C#C[C@]1(O)CC[C@H]2[C@@H]3CCc4cc(OC5CCCC5)ccc4[C@H]3CC[C@@]21C [Quinestrol] | 78.4% and 83.7% | 71% | 62.4% | 57.9% | 78.8% | 79.2% | 49.7% | 60.6% |
| CC(NC(=O)Cc1cc(F)cc(F)c1)C(=O)NC(C(=O)OC(C)(C)C)c1ccccc1 (stereo not drawn) | 98.8% and 103% | 106% | 83.2% | 95.7% | 96.8% | 103% | 90% | 102% |
| CC1CNC(=O)NC1=O (stereo not drawn) [Dihydrothymine] | 102% and 110% | 97.3% | 96.7% | 108% | 97.7% | 103% | 94% | 105% |
| CCn1c(=O)c(-c2cc[nH]n2)cc2c(C)nc(N)nc21 | 54.4% and 68.5% | 65.7% | 43.5% | 35.6% | 29.2% | 26.4% | 13.8% | 20.5% |
| O=S(=O)(c1ccccc1)N(CC(F)(F)F)c1ccc(C(O)(C(F)(F)F)C(F)(F)F)cc1 | 74.6% and 72.6% | 72.3% | 67.8% | 70.4% | 62.3% | 65.2% | 67.5% | 70.7% |
| C[C@H]1COC2=C1C(=O)C(=O)c1c2ccc2c1CCCC2(C)C [Cryptotanshinone] | 32.1% and 18.5% | 47.8% | 60.3% | 76.1% | 58.6% | 69.2% | 42.7% | 46.5% |
| Cc1c(C(=O)C=Cc2ccccc2)[n+](=O)c2ccccc2n1[O-] [Quinocetone] | 72.1% and 60% | 74.1% | 62.2% | 63.8% | 56.5% | 62.6% | 62.7% | 68.6% |
| COC(=O)N[C@H](C(=O)N[C@@H](Cc1ccccc1)[C@@H](O)CN(Cc1ccc(-c2ccccn2)cc1)NC(=O)[C@@H](NC(=O)OC)C(C)(C)C)C(C)(C)C [Atazanavir sulfate] | 97.1% and 109% | 102% | 93.5% | 118% | 103% | 104% | 94.5% | 97.3% |
| CC[C@@H]1C(=O)N(C)c2cnc(Nc3ccc(C(=O)N[C@H]4CC[C@H](N5CCN(CC6CC6)CC5)CC4)cc3OC)nc2N1C(C)C [BI6727 (Volasertib)] | 3.41% and 6.94% | 9.46% | 12.2% | 16.7% | 3.23% | 0.61% | 4.52% | 11.5% |
| COc1cc(/C=C/c2ccc(O)c(O)c2)cc(OC)c1 [3'-Hydroxypterostilbene] | 74% and 61.4% | 67.4% | 29.2% | 39.9% | 21.3% | 10.6% | 44.4% | 44.7% |
| CCOCC(O)COc1ccc(NC(=O)CC[S+](C)C)cc1 (stereo not drawn) [Suplatast tosylate] | 100% | 103% | 97.7% | 109% | 105% | 105% | 97.7% | 110% |
| CCCC(=O)Nc1ccc(OCC(O)CNC(C)C)c(C(C)=O)c1 (stereo not drawn) [Acebutolol HCl] | 96.2% and 86.2% | 86.2% | 97.3% | 95.1% | 92.4% | 93.3% | 94.9% | 91.7% |
| O=c1[nH]cnc2nc[nH]c12 [Hypoxanthine] | 98.8% and 108% | 96.8% | 101% | 116% | 103% | 115% | 103% | 105% |
| CC(=O)NC(CC(C)C)C(=O)O (stereo not drawn) [Acetylleucine] | 91.4% and 98.5% | 97% | 103% | 93.4% | 101% | 94.8% | 92.2% | 95.4% |
| CC(C)(C)c1cc(NC(=O)Nc2ccc(Oc3ccnc4[nH]c(=O)cnc34)cc2F)n(-c2ccccc2)n1 | 30% and 44% | 25.7% | 14.6% | 9.05% | 7.07% | 2.65% | 6.64% | 15.8% |
| CC(=O)OC(C)C(C)C(=O)OCC12C3CC(C)(C)[C@H](O[C@@H]1C[C@]1(C)C3=CCC3C4(C)CCC(O[C@@H]5O[C@H](C(=O)O)[C@@H](O[C@H]6O[C@H](CO)[C@@H](O)[C@H](O)[C@H]6O)[C@H](O)[C@H]5O[C@@H]5OC[C@@H](O)[C@H](O)[C@H]5O)[C@](C)(CO)C4CCC31C)C2O (stereo partly drawn) [Sodium Aescinate] | 90.7% and 98.9% | 93.9% | 95.5% | 96.8% | 89.4% | 92.3% | 88.5% | 93.2% |
| Cc1ncc(CCCN(C)C)cc1Nc1ncc2c(n1)-c1ccc(C(F)(F)F)cc1NC(=S)C2 | 46.2% and 57.9% | 54.3% | 49.5% | 44.5% | 18.3% | 8.47% | 16.3% | 21.1% |
| CC#Cc1cncc(-c2ccc3c(c2)C2(N=C(C)C(N)=N2)C2(CCC(OC)CC2)C3)c1 (stereo not drawn) | 108% and 98.5% | 107% | 100% | 103% | 98% | 98.9% | 88.8% | 93.1% |
